Drawing on PubChem BioAssay (EPA / NIEHS), this text covers outcome and AC50 for 15 compounds.

Structures are written as SMILES. Calls of active or inactive are those of the source. How the source made its calls: active means hit-call score of the fitted dose curve at least 0.9, where 1 is the maximum; inactive means score below 0.9.

Read-out in assay [1]: Interleukin-8 (IL8), CXCL8 (gene 3576)
The assay can be described thus: BSK_CASM3C_IL8: BioMAP Diversity Plus: CASM3C Assay for Interleukin-8 (IL8) Biomarker Activity (AID 2283042).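 Further: IL-8 protein level quantified by ELISA.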 The conditions noted are these: primary human coronary artery smooth muscle cells; actives raise or lower the signal.

Read-out in assay [2]: Human Leukocyte Antigen - DR isotype (HLADR), HLA-DRA (gene 3122)
As to the kind of experiment: BSK_CASM3C_HLADR: BioMAP Diversity Plus: CASM3C Assay for Human Leukocyte Antigen - DR isotype (HLADR) Biomarker Activity (AID 2283043).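 Further: cell-surface HLA-DR protein level quantified by ELISA.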 The conditions noted are these: primary human coronary artery smooth muscle cells; actives raise or lower the signal.

Read-out in assay [3]: Macrophage colony-stimulating factor (MCSF), CSF1 (gene 1435)
The assay can be described thus: BSK_CASM3C_MCSF: BioMAP Diversity Plus: CASM3C Assay for Macrophage colony-stimulating factor (MCSF) Biomarker Activity (AID 2283044).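 Further: M-CSF protein amount quantified by ELISA after 24 h exposure.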 The conditions noted are these: primary human coronary artery smooth muscle cells; actives raise or lower the signal.

Read-out in assay [4]: Low-density lipoprotein receptor (LDLR), LDLR (gene 3949)
As to the kind of experiment: BSK_CASM3C_LDLR: BioMAP Diversity Plus: CASM3C Assay for Low-density lipoprotein receptor (LDLR) Biomarker Activity (AID 2283045).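 Further: LDLR protein level on the cell surface quantified by ELISA.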 The conditions noted are these: primary human coronary artery smooth muscle cells; actives raise or lower the signal.

Read-out in assay [5]: Monocyte Chemoattractant Protein-1 (MCP1), CCL2 (gene 6347)
As to the kind of experiment: BSK_CASM3C_MCP1: BioMAP Diversity Plus: CASM3C Assay for Monocyte Chemoattractant Protein-1 (MCP1) Biomarker Activity (AID 2283046).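 Further: MCP-1 level quantified by ELISA 24 h after dosing.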 The conditions noted are these: primary human coronary artery smooth muscle cells; actives raise or lower the signal.

Assay [6] is described as follows: BSK_CASM3C_Proliferation: Cell Proliferation Assessment in the BioMAP Diversity Plus: CASM3C Assay (AID 2283047).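 Further: sulforhodamine B total protein stain as relative cell number at 560 nm; sub-confluent cells exposed 48 h before staining; fitted both ways against DMSO so gain or loss of cell number.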 The conditions noted are these: primary human coronary artery smooth muscle cells.
Read-out in assay [7]: Monokine induced gamma interferon (MIG), CXCL9 (gene 4283)
The assay can be described thus: BSK_CASM3C_MIG: BioMAP Diversity Plus: CASM3C Assay for Monokine induced gamma interferon (MIG) Biomarker Activity (AID 2283048).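 Further: MIG protein level measured by ELISA.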 The conditions noted are these: primary human coronary artery smooth muscle cells; actives raise or lower the signal.

Read-out in assay [8]: serum amyloid A (SAA), SAA1 (gene 6288)
The assay can be described thus: BSK_CASM3C_SAA: BioMAP Diversity Plus: CASM3C Assay for serum amyloid A (SAA) Biomarker Activity (AID 2283049).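 Further: SAA protein level quantified by ELISA.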 The conditions noted are these: primary human coronary artery smooth muscle cells; actives raise or lower the signal.

Assay [9] is described as follows: BSK_CASM3C_SRB: Viability Assessment in the BioMAP Diversity Plus: CASM3C Assay (AID 2283050).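 Further: total protein by SRB staining as cytotoxicity measure in parallel cultures; cells exposed to compound for 24 h.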 The conditions noted are these: primary human coronary artery smooth muscle cells.
Read-out in assay [10]: Thrombomodulin, THBD (gene 7056)
As to the kind of experiment: BSK_CASM3C_Thrombomodulin: BioMAP Diversity Plus: CASM3C Assay for Thrombomodulin Biomarker Activity (AID 2283051).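 Further: thrombomodulin protein level measured by ELISA 24 h after dosing.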 The conditions noted are these: primary human coronary artery smooth muscle cells; actives raise or lower the signal.

As usually defined, the AC50 is the concentration giving half of the maximal activity seen. Take `CSC(=O)c1cccc2nnsc12`: the outcome in [1], in assay [2], in assay [3], in assay [4], in assay [5] and in assay [6] was inactive. Moreover, the outcome in assay [7], in assay [8] and in [9] was inactive. For the same compound, in [10], the AC50 was 20 µM (active).

Consider `c1ccc(Nc2ccccc2)cc1`, for which the result in assay [1], in assay [2], in assay [3], in [4], in assay [5] and in assay [6] was inactive. Also, the result in assay [7], in assay [8], in [9] and in [10] was inactive.

On to `CCOC(=O)c1ccc(O)cc1`, for which the outcome in assay [1], in assay [2], in [3], in [4], in [5] and in [6] was inactive. Also, the result in assay [7], in assay [8], in assay [9] and in assay [10] was inactive.

As to `COC(=O)c1ccc(I)cc1S(=O)(=O)NC(=O)Nc1nc(C)nc(OC)n1`, the outcome in assay [1], in assay [2], in [3], in [4], in assay [5] and in assay [6] was inactive. The outcome in assay [7], in [8], in assay [9] and in [10] was inactive.

For `Cc1nn(C)c(Oc2ccccc2)c1C=NOCc1ccc(C(=O)OC(C)(C)C)cc1`, the result in [1], in assay [2], in assay [3], in assay [4], in [5] and in assay [7] was inactive. The outcome in assay [8] and in [9] was inactive. In addition, the figures for the AC50 in assay [6] and in [10] were 20 µM (active) and 16.3 µM (active), respectively.

Turning to `COC(=O)c1cccc(C)c1S(=O)(=O)NC(=O)Nc1nc(OCC(F)(F)F)nc(N(C)C)n1`, the outcome in [1], in assay [2], in [3], in [4], in assay [5] and in assay [6] was inactive. Moreover, the outcome in [7], in [8], in assay [9] and in assay [10] was inactive.

In the case of `CCCCCCC(C)OC(=O)COc1nc(F)c(Cl)c(N)c1Cl` (stereo not given), the AC50 in assay [1] was 32.9 µM (active); in [2] it was 31.9 µM (active); in assay [3] it was 30.2 µM (active); in assay [5], 29.9 µM (active); in [6], 36.1 µM (active); in [7] it was 31.6 µM (active). Further, the results for the AC50 in assay [8], in [9] and in [10] were 25.7 µM (active), 35.3 µM (active) and 29.7 µM (active), respectively. In addition, in assay [4], the result was inactive.

Consider `OB(O)O`, for which the result in [1], in assay [2], in assay [3], in assay [4], in assay [5] and in [6] was inactive. Further, the result in [7], in [8], in assay [9] and in assay [10] was inactive.

In the case of `N[C@@H](Cc1cc(I)c(Oc2ccc(O)c(I)c2)c(I)c1)C(=O)O`, the result in assay [1], in assay [2], in assay [3], in [4], in assay [5] and in assay [6] was inactive. Further, the outcome in assay [7], in [8], in [9] and in assay [10] was inactive.

On to `CCCCOC(=O)C(C)Oc1ccc(Oc2ccc(C(F)(F)F)cn2)cc1` (stereo not given), for which the outcome in assay [1], in assay [2], in assay [3], in assay [4], in assay [5] and in assay [6] was inactive. The outcome in [7], in assay [8], in assay [9] and in [10] was inactive.

`CN(C)C(=O)Nc1ccc(Cl)c(Cl)c1`: the outcome in assay [1], in assay [2], in assay [3], in [4], in assay [5] and in assay [6] was inactive. Besides, the result in assay [7], in assay [8], in assay [9] and in assay [10] was inactive.

Take `CCNc1nc(N)nc(Cl)n1`: the outcome in assay [1], in assay [2], in assay [3], in assay [4], in assay [5] and in assay [6] was inactive. Moreover, the result in assay [7], in [9] and in [10] was inactive. Besides, the AC50 in [8] is 20 µM (active).

As for `CCC(C)OC(=O)N1CCCCC1CCO` (stereo not given), the result in assay [1], in [2], in [3], in assay [4], in [5] and in [6] was inactive. Also, the outcome in assay [7], in [8], in assay [9] and in [10] was inactive.

On to `CCCOC(=O)NCCCN(C)C`, for which the result in assay [1], in assay [2], in assay [3], in assay [4], in assay [5] and in assay [6] was inactive. Besides, the outcome in assay [7], in assay [8], in assay [9] and in [10] was inactive.

On to `O=C(Nc1ccc([N+](=O)[O-])cc1Cl)c1cc(Cl)ccc1O`, for which the AC50 in assay [1] is 2.27 µM (active); in [2] it was 0.899 µM (active); in assay [6] it was 1.03 µM (active); in assay [7], 0.764 µM (active); in [8], 1.56 µM (active); in assay [9] it was 0.826 µM (active). In [10], the AC50 is 0.643 µM (active). In addition, the outcome in assay [3], in assay [4] and in [5] was inactive.
